Assay outcomes from PubChem.
Sampled rows, rich in hits. Any-hit rate of the full collection: about 3.6%.
Smad3 inh – Smad3 (human) transcription factor binding inhibition; TR-FRET Smad3/Dy647-FoxH1 peptide binding, europium anti-His; inhibition, % at 25 µM; 88,000 tested, 0.29% active;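 active means compounds that reduce the energy-transfer binding signal between the protein and its labelled peptide by more than half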
Candida biofilm – kills Candida albicans biofilms; 85,000 tested, 0.14% active; C. albicans biofilm + clotrimazole, Alamar Blue; inhibition, % at 6 µM;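 active means inhibition above 20%; inactive means inhibition below 20%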;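 further: preformed 24 hr biofilms exposed to compound for 48 hr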
ERb coact inh – ER-beta (human) coactivator binding inhibition. TR-FRET ER-beta LBD / SRC1-Cy5 peptide binding; receptor agonist-loaded with 1 µM estradiol. AID 633. Q92731. 86,000 tested, 1.3% active. inhibition, % at 25.6 µM;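 active means compounds whose percent inhibition of the receptor-coactivator binding signal exceeds about 50% in the single-dose screen, limit read from the data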
ERa coact inh – blocks coactivator binding to human estrogen receptor alpha; P03372; TR-FRET ER-alpha LBD / SRC-1 peptide, estradiol-bound; inhibition, % at 25.6 µM; 86,000 tested, 1.7% active; in the data active means inhibition above about 50%
Target sequence (P03372 whole entry, looked up, the tested form may be a part): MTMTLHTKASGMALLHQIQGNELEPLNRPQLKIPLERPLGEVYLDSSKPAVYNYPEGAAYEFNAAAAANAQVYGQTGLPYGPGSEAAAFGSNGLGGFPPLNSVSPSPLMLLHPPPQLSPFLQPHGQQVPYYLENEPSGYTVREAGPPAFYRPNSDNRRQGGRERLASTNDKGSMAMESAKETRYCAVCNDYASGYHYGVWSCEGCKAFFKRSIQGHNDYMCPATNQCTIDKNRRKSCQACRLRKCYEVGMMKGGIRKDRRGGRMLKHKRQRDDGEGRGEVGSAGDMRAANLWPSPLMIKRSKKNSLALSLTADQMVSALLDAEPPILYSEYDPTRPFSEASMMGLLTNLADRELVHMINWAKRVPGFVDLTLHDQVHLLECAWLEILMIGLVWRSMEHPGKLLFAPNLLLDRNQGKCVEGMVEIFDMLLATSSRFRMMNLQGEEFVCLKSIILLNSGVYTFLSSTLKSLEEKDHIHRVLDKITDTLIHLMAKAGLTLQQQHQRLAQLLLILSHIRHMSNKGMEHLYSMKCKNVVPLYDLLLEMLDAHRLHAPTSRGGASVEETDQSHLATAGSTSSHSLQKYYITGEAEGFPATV
ERa SRC1 pot – enhances coactivator binding to human estrogen receptor alpha. P03372. TR-FRET ERalpha-LBD/SRC-Cy5 coactivator binding, 2 h; 100 = basal binding, no effect. coactivator binding (% of control), % at 25.6 µM. 86,000 tested, 1.3% active. AID 639; in the data active means activity above about 200%;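 further: binding measured in presence of low estradiol as agonist stimulus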
Hits are given with their value; i = inactive; nt = no result given; [ ] = another dose, or the depositor's remark.

SMILES	Smad3 inh	Candida biofilm	ERb coact inh	ERa coact inh	ERa SRC1 pot
Cc1cc(=O)oc2c(CN3CCC(C)CC3)c(O)c(Cl)cc12	i	i	69[fluorescence artefact?]	67	i
Cc1nnc2sc(-c3cccc(NC(=O)c4ccc(-c5cccc(Cl)c5)o4)c3)nn12	i	i	i	i	i
C[C@@]12CCC(=O)C=C1CC[C@H]1[C@H]2[C@@H](O)C[C@]2(C)[C@@H]1CC[C@@]2(O)C(=O)COC(=O)C1CCCC1	i	nt	nt	nt	nt
O=C(CSc1ncnc2c1oc1ccccc12)c1cccs1	i	i	i	i	283[fluorescence artefact?]
N=c1c(-c2nc3ccccc3[nH]2)cc(C(=O)c2cccs2)nn1-c1ccccc1	i	i	62[fluorescence artefact?]	92[fluorescence artefact?]	i
Cc1cc(C)cc(-n2cc3c(=O)n(C)c(=O)n(C)c3c2)c1	i	i	i	i	i
O=C(NCCO)c1ccc(Cl)cc1	57.6	nt	nt	nt	nt
O=C(CSc1nnc(COc2ccc(Cl)cc2)o1)N1CCN(c2ccccc2)CC1	i	i	i	i	i
CC1(C)C(O)=C(c2nc3ccccc3[nH]2)C(=N)N1c1ccccc1	i	i	i	i	i
Cc1cc(=O)oc2c(CN3CCCCC3)c(O)c(Cl)cc12	i	i	i	i	i
O=S(=O)(c1ccc(Br)cc1)N1CCN(S(=O)(=O)c2ccc(Br)cc2)CC1	i	nt	nt	nt	nt
Cn1ccnc1SCC(=O)Nc1sccc1C#N	i	i	i	67[fluorescence artefact?]	i
O=C(Cc1cccs1)Nc1nnc(CCc2ccccc2)s1	i	i	i	i	i
O=c1c2[nH]c3ccccc3c2ncn1CCC1=CCCCC1	i	i	i	i	307.6[fluorescence artefact?]
CCOC(=O)c1c(Nc2nc(C)c(C(=O)NC)s2)sc(C)c1C	i	i	i	68.9	i
COc1cccc(C(=O)Nc2ccc(-c3nc4ccccc4o3)c(O)c2)c1	i	i	i	59.8[fluorescence artefact?]	i
CCn1c(=O)n(-c2ccc(Cl)cc2)c(=O)c2c3c(sc21)COC(C)(C)C3	i	i	i	i	i
Cc1cc(-c2cc(-c3ccc(Cl)cc3)nc(N)c2C#N)co1	i	i	i	51[fluorescence artefact?]	i
COc1ccc(CC(=O)Nc2ccc(-c3nnc(-c4ccccc4)o3)cc2)cc1OC	i	i	51[fluorescence artefact?]	70[fluorescence artefact?]	i
COc1ccc(Br)cc1/C=c1\sc2nc(-c3ccco3)nn2c1=O	nt	i	nt	nt	nt
CCCCCCc1cc2cc(-c3nnc(-c4cc(OC)c(OC)c(OC)c4)o3)c(=O)oc2cc1O	i	i	i	i	224.0[fluorescence artefact?]
COc1cc(CC(=O)OCC(=O)Nc2ncc(Cl)cc2Cl)cc(OC)c1OC	i	i	i	i	i
COc1ccc(C(=O)CSc2nnc(C3CCCCC3)n2N)c(OC)c1	i	i	i	68	i
CCOc1ccc2nc(SCC(=O)c3ccc(C)s3)sc2c1	i	i	i	i	221.4
Cc1nc(SCC(=O)O)c2oc3ccccc3c2n1	i	i	i	i	i
SMILES	Smad3 inh	Candida biofilm	ERb coact inh	ERa coact inh	ERa SRC1 pot
Cc1[nH]n(-c2ccccc2)c(=O)c1-c1ccccc1	i	i	i	i	i
NC(=O)c1ccsc1NC(=O)COC(=O)Cc1ccsc1	i	i	60	55[fluorescence artefact?]	i
COc1ccc(OC)c(C2/C(=C(/O)c3ccc(C)cc3)C(=O)C(=O)N2Cc2ccco2)c1 (centres undefined)	i	i	i	95.7[fluorescence artefact?]	i
O=C(Cc1cccs1)Nc1ccccn1	i	nt	55.0	56.1	i
C=CCn1c2ccccc2c2nnc(SCc3ccc4nonc4c3)nc21	i	i	i	i	i
COc1ccc(-c2nc(Cn3c(SCc4ccc(F)cc4)nc4ccncc43)c(C)o2)cc1OC	i	i	i	i	i
COc1ccc(-c2csc(/C(C#N)=C(\O)CSc3nccn3C)n2)cc1OC	i	i	i	i	i
Cc1ccc(CNC(=O)CSc2nc(N3CCCCC3)nc(N3CCCCC3)n2)cc1	i	i	i	i	i
Cc1nc(Nc2ncc3c(n2)CCCC3=O)nc2ccccc12	i	i	i	i	i
CCNC(=O)CC1C(=O)N(c2ccccc2)C(=O)N1Cc1ccc(OC)cc1 (centres undefined)	i	i	i	i	i
CCOc1ccc(-c2nnn(CC(=O)Nc3cc(OC)ccc3OC)n2)cc1OCC	i	i	i	i	i
O=C(NCCO)c1ccc(Cl)c(Cl)c1	i	i	i	i	i
COc1ccc(Br)cc1C(=O)O	i	i	i	i	i
CCCn1c(C)cc(=O)c2cc(NC(=O)c3cnccn3)ccc21	i	i	i	i	226.1[fluorescence artefact?]
N#C/C(=C(/O)COC(=O)Cc1c[nH]c2ccccc12)c1nc2ccccc2[nH]1	i	i	i	i	i
COc1ccc(Cc2ccccc2C(=O)O)c2ccccc12	i	nt	nt	nt	nt
Cc1nc(SCC(=O)NCc2ccco2)c2c3c(sc2n1)CCCC3	i	i	i	i	i
CCn1cc(C(=O)Nc2nncs2)c(=O)c2cc(F)c(N3CCN(C(=O)c4ccco4)CC3)cc21	i	i	i	i	i
Cc1nc2ccc(S(=O)(=O)NCC(=O)NCCN3CCCCCC3)cc2s1	i	i	i	57[fluorescence artefact?]	i
O=C(Nc1ccncc1)c1cn(-c2ccccc2)nc1-c1cccs1	i	i	i	i	228.8[fluorescence artefact?]
O=c1[nH]c2ccc(Br)cc2c(-c2ccccc2)c1N1CCOCC1	i	i	i	i	429[fluorescence artefact?]
O=C1c2ccccc2C(=O)N1CCCN1CCN(CCCN2C(=O)c3ccccc3C2=O)CC1	i	i	i	i	i
Cc1ccccc1NC(=O)c1ccc(F)c(S(=O)(=O)N2CCN(c3ccccn3)CC2)c1	i	i	i	i	i
COc1ccccc1-c1nc2n(n1)C(c1ccc(Cl)cc1)C(C(N)=O)=C(C)N2 (centres undefined)	i	i	i	i	i
N#Cc1nc(-c2ccc(OCc3ccccc3)cc2)oc1N1CCC(C(N)=O)CC1	i	i	i	59[fluorescence artefact?]	250[fluorescence artefact?]
SMILES	Smad3 inh	Candida biofilm	ERb coact inh	ERa coact inh	ERa SRC1 pot
CCOC(=O)c1cn2c3c(c(F)c(F)c(F)c3c1=O)SC(N1CCCC1)=N2	i	i	i	i	268.4[fluorescence artefact?]
COc1ccc(C2c3c(oc4ccc(F)cc4c3=O)C(=O)N2CCN2CCOCC2)cc1OC (centres undefined)	i	i	i	i	i
Cc1cc(N2CCN(C)CC2)nc2ccc(NC(=O)c3cccnc3Cl)cc12	i	61	i	i	i
CCOc1ccc(C(C)=O)cc1Cn1nc(C(=O)O)c2ccccc2c1=O	i	i	i	i	252
O=C1CC(/C=C/c2ccco2)=Nc2ccccc2N1	i	i	i	58.5	i
CCCCCCCc1nc2c(=O)[nH]c3ccccc3c2o1	i	i	i	i	i
O=C(Nc1ccc2nccnc2c1)c1cnccn1	i	i	i	i	i
CC(NC(=O)CCSc1nc(-c2ccc3c(c2)OCO3)cc(C(F)(F)F)n1)c1ccccc1 (centres undefined)	i	i	i	90	i
CCCCc1c(CCC)c(=N)c2ccccc2n1C	i	i	i	i	i
Cc1cc2cc(CNS(=O)(=O)c3ccc4ccccc4c3)ccc2n1C	i	i	i	i	651[fluorescence artefact?]
Cc1sc2ccccc2[n+]1CCC(=O)O	72	nt	nt	nt	nt
Fc1ccc(CSc2ncnc3c2oc2ccccc23)cc1	i	i	56[fluorescence artefact?]	i	i
O=C(NCCc1ccccc1)c1ccc2nc(-c3ccco3)c(-c3ccco3)nc2c1	i	i	88[fluorescence artefact?]	86[fluorescence artefact?]	i
